Compound activity deposited in PubChem by several laboratories.
beta cell repl – inducers of beta-cell replication in MIN6 cells. proliferation, % at 10 µM. MIN6 cells proliferation, ATPlite luminescence, 48 h; cells starved in 0.2% serum; 100% = growth in 10% serum. 0.29% of 330,000 active;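 active = compounds whose signal lies at least 3.5 SD above the mean of all wells on their plate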;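 also: 0% = DMSO-treated cells in low-serum medium and 100% = 10% serum control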
MOR-DOR ag – OPRM1-OPRD1 heterodimerization agonism | P35372+P41143 | cells, luminescence | activation, % at 9.3 µM | 0.3% of 340,000 active | AID 504326; in the data active = activation above about 18%;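 also: 0% = vehicle-treated cells and 100% = reference agonist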
V-ATPase pHluor – regulators of yeast V-ATPase proton transport | S. cerevisiae, pHLuorin cytosolic pH fluorescence | response, % at 10 µM | 0.37% of 350,000 active | AID 504577; in the data active = response mostly above about 7.3%, no sharp cut-off; inactive = mostly below about 5.4%; also: actives read high
HTR5A ag ctr – HTR5A agonism, opioid heterodimer counter-screen; AID 504692; P47898; activation, % at 9.3 µM; 0.61% of 340,000 active; HTR5A agonist assay, luminescence, cell-based; in the data active = activation mostly above about 9.5%, no sharp cut-off; inactive = mostly below about 7.6%;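 also: 0% = cells with vehicle only and 100% = reference agonist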
Target sequence (P47898 whole entry, looked up): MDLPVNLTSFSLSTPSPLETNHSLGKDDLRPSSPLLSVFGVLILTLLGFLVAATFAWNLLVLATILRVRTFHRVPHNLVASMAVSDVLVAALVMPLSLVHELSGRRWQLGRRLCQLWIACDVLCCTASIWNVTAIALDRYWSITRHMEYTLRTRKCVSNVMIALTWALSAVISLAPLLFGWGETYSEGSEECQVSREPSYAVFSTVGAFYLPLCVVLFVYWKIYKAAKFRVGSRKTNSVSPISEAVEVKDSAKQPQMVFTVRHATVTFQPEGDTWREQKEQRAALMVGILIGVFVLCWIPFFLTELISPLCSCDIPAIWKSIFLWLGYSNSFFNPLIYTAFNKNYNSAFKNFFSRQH
OPRM1-OPRD1 inv – inverse agonist of human OPRM1-OPRD1 heterodimerization | cell-based MOR-DOR heterodimer luminescence, inverse agonism | 0.21% of 340,000 active | inhibition, % at 9.3 µM | P35372+P41143; in the data active = inhibition above about 22%, passing the limit was not always enough;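 also: 0% = cells with DMSO and 100% = wells without cells with DMSO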
HTR5A inv ag – HTR5A inverse agonism, opioid heterodimer counter-screen | P47898 | inhibition, % at 9.3 µM | 0.083% of 340,000 active | HTR5A cell line, luminescence; in the data active = inhibition mostly above about 23%, no sharp cut-off; inactive = mostly below about 18%;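 also: 0% = cells with DMSO and 100% = no-cell wells with DMSO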
VATPase regulator – modulates yeast V-ATPase proton transport; shares compounds with V-ATPase pHluor; S. cerevisiae pHLuorin cytosolic pH; response, % at 10 µM; 2% of 980 active; in the data active = response above about 24%;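 also: plate controls were vehicle wells for no effect and positive control wells for full effect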
* = called active by the depositor; . = no result shown. An excerpt weighted towards active compounds, which were near 1.7% of everything screened.

SMILES	beta cell repl	MOR-DOR ag	V-ATPase pHluor	HTR5A ag ctr	OPRM1-OPRD1 inv	HTR5A inv ag	VATPase regulator
Cc1ccc(S(=O)(=O)N2CCN(c3ccccc3)CC2)cc1C(N)=O	-3	-3	9.8*	-1	15	1	-1
Cc1cc(C)cc(OCCNC(=O)CCc2ccccc2)c1	-2	-1	-2	-1	5	2	.
S=C(NCCCN1CCOCC1)NN=C1c2ccccc2-c2ccccc21	.	.	0	.	.	.	.
Cc1ccc(C(=O)CSc2nnc(-c3ccccc3)o2)cc1	-2	4	-1	5	-24	-32	2
COc1ccc(C2=NN(CC(=O)Nc3cc(C)ccc3C)C(=O)CC2)cc1	-3	-1	1	-5	6	18	.
CC(Oc1cc2oc(=O)cc(-c3ccccc3)c2cc1Cl)C(=O)NCC1CCC(C(=O)O)CC1 (stereo not drawn)	1	-2	-2	1	12	13	.
CCc1ccc(NC(=O)C2CCCN(S(=O)(=O)c3cnc[nH]3)C2)cc1 (stereo not drawn)	-3	-3	11*	3	15	-13	0
COc1ccc(C2NN=C(c3ccc(C)cc3)S2)cc1 (stereo not drawn)	.	-1	0	-4	5	14	.
O=C(c1ccc([N+](=O)[O-])o1)N1CCN(c2nc3c(F)cc(F)cc3s2)CC1	-7	3	31*	12	-14	-11	40*
Cn1cccc1CC(=O)NNC(=S)Nc1ccc(Cl)cc1Cl	-3	2	16*	-1	-15	3	-1
CN(CCOc1ccc(-c2ccn(S(=O)(=O)c3ccc(Cl)cc3)n2)cc1)c1ccccn1	-3	1	10*	0	-5	7	1
CC(Sc1ccccc1)C(=O)N1CCN(S(=O)(=O)c2cccc(Br)c2)CC1 (stereo not drawn)	-2	3	1	-1	-15	3	.
O=P(NCc1ccccc1)(OCc1ccccc1)OCc1ccccc1	.	5	-2	0	-20	1	.
Cc1nc2c(-c3ccc(F)cc3)c(C)nn2c(C)c1CCC(=O)N1CCN(c2ccccc2)CC1	-4	3	12*	4	-16	-13	2
O=C1c2cccc(NCCCNCCO)c2C(=O)c2cccc(NCCCNCCO)c21	.	0	-20	0	0	-1	.
COc1cc2c(cc1OC)CN(CCC(C)c1ccc(Cl)cc1)CC2 (stereo not drawn)	-2	2	13*	2	-11	-13	2
O=C(CCl)NN1C(=O)NC(c2ccccc2)(c2ccccc2)C1=O	-3	-3	12*	-1	14	2	1
COc1cccc(C2C(C(=O)OCc3ccccc3)=C(C)Nc3ncnn32)c1OC (stereo not drawn)	2	-1	8.5*	3	6	-9	-2
C/C(=N\Nc1ccccn1)c1cccs1	0	2	21*	-5	-11	13	3
O=C(O)c1c(-c2ccccc2)cnc2ccccc12	.	.	-1	.	.	.	.
NNC(=O)c1cc2c(s1)-c1cc(Cl)ccc1SC2	-4	.	-5	.	.	.	.
Cc1cc(C)c(S(=O)(=O)N2CCCOC2CNC(=O)C(=O)NCc2ccco2)c(C)c1 (stereo not drawn)	0	-2	1	-4	8	9	.
CC(=O)c1c(C)[nH]c(C(=O)COC(=O)COc2ccccc2F)c1C	1	0	12*	-2	1	7	-1
Cc1n[nH]c(=S)n1Cc1ccccc1	-6	-1	9.8*	2	7	-6	-7
Cc1noc(C)c1C(=O)N1CCCC(C(=O)c2cccc(OC(C)C)c2)C1 (stereo not drawn)	4	-1	13*	-1	5	4	1
Cc1c(Cl)sn(-c2ccc(Cl)cc2)c1=O	-5	36*	66*	19*	-208	-54	61*
COC(=O)Nc1ccc(N2CCOCC2)c(S(=O)(=O)N2CCOCC2)c1	5	-2	0	2	10	10	.
